Screening data from PubChem BioAssay.
Many of the other results were omitted from the sample, so hits are more common in it than they were.
AMPAR-TARP mod – modulates AMPAR-stargazin complexes | HEK293 GluA2+stargazin, membrane potential dye (FDSS), glutamate EC50; hits were called plate by plate, in both directions | 40,000 tested, 3.5% active | O88602+P19491 | calls only at 30 µM;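 active means any of four per-well response measures lying three or more SD from its plate-wide compound average, in either direction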
Target sequence (O88602 whole entry, looked up): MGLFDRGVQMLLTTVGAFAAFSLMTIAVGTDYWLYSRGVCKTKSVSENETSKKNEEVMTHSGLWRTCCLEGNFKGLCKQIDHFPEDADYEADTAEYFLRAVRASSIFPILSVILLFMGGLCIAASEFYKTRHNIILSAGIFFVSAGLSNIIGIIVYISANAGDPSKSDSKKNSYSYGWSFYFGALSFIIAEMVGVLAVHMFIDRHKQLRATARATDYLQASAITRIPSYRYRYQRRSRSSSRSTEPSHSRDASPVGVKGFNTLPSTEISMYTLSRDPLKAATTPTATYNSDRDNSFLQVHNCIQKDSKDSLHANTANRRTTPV
Target sequence (P19491 whole entry, looked up): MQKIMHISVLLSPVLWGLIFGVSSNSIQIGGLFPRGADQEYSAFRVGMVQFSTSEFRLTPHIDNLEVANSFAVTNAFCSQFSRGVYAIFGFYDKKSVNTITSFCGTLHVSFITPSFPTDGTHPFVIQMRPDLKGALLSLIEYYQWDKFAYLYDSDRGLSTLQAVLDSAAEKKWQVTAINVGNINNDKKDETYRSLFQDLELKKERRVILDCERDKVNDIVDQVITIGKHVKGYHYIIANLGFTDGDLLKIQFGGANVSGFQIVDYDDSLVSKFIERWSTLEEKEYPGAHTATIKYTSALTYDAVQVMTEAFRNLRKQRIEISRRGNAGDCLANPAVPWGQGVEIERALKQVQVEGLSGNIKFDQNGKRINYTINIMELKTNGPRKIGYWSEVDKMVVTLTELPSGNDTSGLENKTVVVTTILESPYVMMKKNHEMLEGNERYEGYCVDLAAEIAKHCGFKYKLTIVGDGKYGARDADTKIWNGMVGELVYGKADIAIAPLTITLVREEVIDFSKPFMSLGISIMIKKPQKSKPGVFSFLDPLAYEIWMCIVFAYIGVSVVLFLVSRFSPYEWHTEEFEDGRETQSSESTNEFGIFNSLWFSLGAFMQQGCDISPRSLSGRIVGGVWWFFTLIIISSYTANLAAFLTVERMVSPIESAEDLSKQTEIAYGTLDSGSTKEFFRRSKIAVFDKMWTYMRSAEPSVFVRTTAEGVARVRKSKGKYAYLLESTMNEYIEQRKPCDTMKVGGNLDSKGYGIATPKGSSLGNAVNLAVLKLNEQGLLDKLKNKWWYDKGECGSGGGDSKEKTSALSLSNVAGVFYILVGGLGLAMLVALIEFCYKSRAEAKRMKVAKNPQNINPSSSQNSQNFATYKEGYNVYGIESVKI
GIRK2 act – GIRK2 channel activators by thallium flux. P48051. 34,000 tested, under 10 active. HEK293 GIRK2/NPY4 cells, thallium flux fluorescence. activation (% efficacy), % for hits at 37.5 µM. AID 1259324;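 active means primary screen hit, no activity in plain HEK293 cells, and in GIRK2-only cells above 5% efficacy rising with concentration; inactive means the rest, including fluorescent compounds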;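 further: efficacy is normalized control-subtracted fluorescence 15 s after thallium addition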
Hits are given with their value; . = inactive; / = no result shown; + = active, no number; [ ] = dose if it differs, or a comment.

SMILES	AMPAR-TARP mod	GIRK2 act
O=S(=O)(N1CCOCC1)n1c(Cc2ccccc2)nc2ccccc21	+	.
Cc1ccc2c(CC(=O)N3CCC4(CC3)OCCO4)cc(=O)oc2c1	.	.
CC(C)N1CCc2c(sc(NC(=O)c3ccc(Cl)s3)c2-c2nc3ccccc3s2)C1	+	/
CCc1ccc(S(=O)(=O)NCC2CCN(C3CCCC3)CC2)cc1	.	/
CCOC(=O)N1CCc2nc(NC(=O)c3ccc([N+](=O)[O-])s3)sc2C1	+	/
COc1ccc(Cl)cc1NC(=O)Nc1ccc(CN2CCN(C)CC2)cc1	.	14%[75 µM]
CC(=O)Nc1ccc(S(=O)(=O)N2CCC(Cn3ccnc3C)CC2)cc1	.	.
Cc1cc(C(F)F)n2nc(C(=O)Nc3cc(Cl)ccc3Cl)nc2n1	.	/
COc1ccc(-c2cc(C(F)(F)F)nc(SCC(=O)N3CCCC3)n2)cc1OC	.	/
COc1ccc(N2C(=O)CN(CCc3ccccc3OC)C3CS(=O)(=O)CC32)cc1 (stereo not given)	.	.
COc1ccc(-c2ccc(CCC(=O)N3CCOCC3)o2)cc1	.	.
CC(C)(C)NC(=O)N1CCN(c2cc(N3CCOCC3)ncn2)CC1	+	.
COc1ccc(C(=O)Nc2ccc(N3CCCC3=O)cc2)cc1	+	.
O=C(N(CCc1ccccc1)Cc1ccccn1)C12CC3CC(CC(C3)C1)C2	+	.
Cc1ccc(-c2nn(CCC(=O)N3CCN(Cc4ccccc4)CC3)c(=O)c3ccccc23)cc1	.	/
CC(NC(=O)Cc1csc(NC(=O)c2ccc(=O)[nH]c2)n1)c1ccccc1 (stereo not given)	.	.
COc1cn(-c2ccc(F)cc2)nc1C(=O)Nc1cccc(SC)c1	.	.
COCCN1CCC(CNS(=O)(=O)c2ccc(C(C)(C)C)cc2)CC1	.	.
O=C(Nc1ccc(N2CCCS2(=O)=O)cc1)Nc1cccc(Cl)c1	+	.
COc1ccc(S(=O)(=O)N2CCCc3cc(NS(=O)(=O)c4ccc(C)c(C)c4)ccc32)cc1	.	/
CC(O)(CNC(=O)c1cc(Cl)ccc1Cl)c1ccc2c(c1)OCO2 (stereo not given)	.	.
O=C(NCCn1nc(-n2cccn2)ccc1=O)c1cc(=O)c2ccccc2o1	/	.
COC(=O)N1CCC(CNS(=O)(=O)c2ccc3c(c2)CCCC3)CC1	.	.
O=S(=O)(c1ccc(Oc2ccccc2Cl)cc1)N1CCCC1	+	/
CCOc1ccc(OCCNC(=O)c2c(F)cccc2F)cc1	.	.
SMILES	AMPAR-TARP mod	GIRK2 act
COc1ccccc1OCC(O)CN1C(C)(C)CC(O)CC1(C)C (stereo not given)	.	.
COc1cc(OC)cc(C(=O)Nc2nnc(-c3ccc(C)cc3C)o2)c1	+	/
COc1cc2cc(CNc3ccccc3)c(=O)n(CC(=O)Nc3ccc4c(c3)OCO4)c2cc1OC	+	/
COCC(=O)N1CCCc2ccc(NC(=O)Cc3ccccc3Cl)cc21	.	.
O=C(NCC1(c2cccs2)CC1)Nc1cccc(C(F)(F)F)c1	.	.
COc1ccccc1-c1nnc(NC(=O)c2ccc(C)cc2)o1	.	/
CCOC(=O)c1ccc(NC(=O)c2ccc(=O)n(Cc3ccccc3F)c2)cc1	.	.
COc1ccc(/C=C2\SC(=S)N(c3cccc(C)c3C)C2=O)cc1OC	.	/
Cc1cc(C)c(NC(=O)C2(c3cccs3)CCOCC2)c(C)c1	.	.
CC(=O)c1ccc(C(=O)Nc2sc3c(c2-c2nc4ccccc4s2)CCN(C(C)C)C3)cc1	.	/
COc1cccc(C(=O)CSc2ccc(NC(=O)C3CC3)nn2)c1	.	.
Cc1cc(C)cc(Oc2coc3cc(OCC(O)Cn4cncn4)ccc3c2=O)c1 (stereo not given)	.	.
CSc1ccc(NC(=O)C2CCCN2S(C)(=O)=O)cc1 (stereo not given)	.	.
COC(=O)c1sccc1S(=O)(=O)Nc1ccc(OC)c(OC)c1	.	/
O=C(CCCS(=O)(=O)c1ccccc1)Nc1nc(-c2nc3ccccc3s2)cs1	.	.
CCOc1cc(C)c(Cl)cc1S(=O)(=O)N1CCCCC1CC (stereo not given)	+	/
COc1ccc(S(=O)(=O)CCCC(=O)N2CCN(c3nc4ccc(OC)cc4s3)CC2)cc1	.	/
Cn1cccc1C(CNC(=O)Nc1ccccc1C(F)(F)F)N1CCOCC1 (stereo not given)	.	.
COc1cc(C2NC(=O)NC(O)(C(F)(F)F)C2C(C)=O)ccc1OCc1ccccc1 (stereo not given)	+	/
CC(C)S(=O)(=O)c1ccc(C(=O)Nc2nc3ccc(Br)cc3s2)cc1	+	/
COc1ccc(S(=O)(=O)CCC(=O)N(Cc2ccccc2)c2nc3ccccc3s2)cc1	.	.
O=C(NCc1cccc2ccccc12)N(Cc1ccccn1)Cc1ccco1	/	.
CC1CC(=O)Nc2c1c(NC(=O)c1cc(-c3ccco3)[nH]n1)nn2C (stereo not given)	.	.
Cc1nc2ccc(NC(=O)c3cccc(S(=O)(=O)C(C)C)c3)cc2s1	.	.
O=S(=O)(c1cc(F)ccc1F)N1CCC(Cn2ccnc2-c2ccccc2)CC1	+	.
SMILES	AMPAR-TARP mod	GIRK2 act
COc1ccc(N=Cc2c(NCCO)nc3c(C)cccn3c2=O)cc1	+	.
CCNc1nn(CC(=O)Nc2cc(C)ccc2OC)c(N)c1-c1nc(-c2ccc(Cl)cc2)no1	.	.
O=C(NCC1CCN(Cc2ccccc2)CC1)C(=O)Nc1ccc2c(c1)OCO2	+	.
O=S(=O)(c1ccc(Oc2ccccc2Cl)cc1)N1CCCCC1	.	/
CCOC(=O)CCC(=O)Nc1cccc(N2CCCC2=O)c1	.	.
COc1ccc(Cl)cc1NC(=O)Nc1cc(N2CCCS2(=O)=O)ccc1OC	+	.
Cc1cccc2c(=O)oc(=O)[nH]c12	.	.
CC(C)n1c(=O)c2nscc2n(CC(=O)Nc2ccc3c(c2)OCCO3)c1=O	.	.
CCCCCCCCCn1c(N2CCNCC2)nc2c1c(=O)[nH]c(=O)n2C	+	9.0%
c1ccn2cc(CSc3cc(N4CCOCC4)ncn3)nc2c1	+	.
Cc1cccc(Cn2c(C3CC(=O)N(Cc4ccccc4)C3)nc3ccccc32)c1 (stereo not given)	+	/
O=C(NCC(O)Cc1ccccc1)NC(c1ccccc1)c1ccccc1 (stereo not given)	.	.
CNC(=O)C(=O)NCC1CCN(C(=O)Nc2ccccc2OC)CC1	.	.
COc1ccc2nc(-c3ccc(C)c(NS(=O)(=O)c4ccc(C)s4)c3)cn2n1	+	.
C=CCN(CC=C)C(=O)c1cc(-c2ccccc2)nc2ccccc12	+	/
CCN(CC)CCSc1ccnc2c1c(=O)n(C)c(=O)n2C	+	.
Cc1nccn1CC1CCN(S(=O)(=O)c2cccs2)CC1	.	.
O=S(=O)(NCC1CCN(C2CCCC2)CC1)c1ccc2c(c1)CCCC2	+	.
Cc1cc2nc(NC(=O)c3ccc(S(=O)(=O)C(C)C)cc3)sc2cc1C	.	.
CN(C1CC1)S(=O)(=O)c1ccc(C(=O)Nc2nc(-c3ccc4c(c3)OCCO4)cs2)cc1	.	.
COCCN(CCOC)S(=O)(=O)c1ccc(C(=O)Nc2ccc3ncsc3c2)cc1	.	.
N#C/C(=C\C=C\c1ccccc1)c1nc2ccccc2s1	.	/
O=C(Nc1c2c(nn1-c1ccccc1)CS(=O)(=O)C2)C(=O)N1CCCCC1	.	.
COc1ccc(-n2nnc(C(=O)OCc3cccc(OC)c3)c2C)cc1	.	/
